# Test results from PMC5540273 (PLoS ONE, 2017).
# Read-outs that look alike come from different tables or passages of the source.
# Legend:
# LCK = settings: concentration: 1 μM, replicates: in singlicate; n = 1
# LIMK1 = settings: concentration: 1 μM, replicates: in singlicate; n = 1
# LIMK2 = settings: concentration: 1 μM, replicates: in singlicate; n = 1
# LKB1 = tested on: T1, LKB1; settings: concentration: 1 μM, replicates: in singlicate; n = 1
# T1 construct: gene STK11
# LOK = tested on: T2, LOK; settings: concentration: 1 μM, replicates: in singlicate; n = 1
# T2 construct: gene STK10
# LRRK2 = settings: concentration: 1 μM, replicates: in singlicate; n = 1
# LTK = settings: n = 1
# LYN = settings: concentration: 1 μM, replicates: in singlicate; n = 1
# LZK = tested on: T3, LZK; settings: concentration: 1 μM, replicates: in singlicate; n = 1
# T3 construct: gene MAP3K13
# MAK = settings: concentration: 1 μM, replicates: in singlicate; n = 1
# [1] = concentration: 1 μM, replicates: in singlicate
# 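Also: KINOMEscan kinase panel screen.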
Compound,%Inh (LCK) [%],%Inh (LIMK1) [%],%Inh (LIMK2) [%],%Inh (LKB1) [%],%Inh (LOK) [%],%Inh (LRRK2) [%],%Inh (LTK; [1]) [%],%Inh (LYN) [%],%Inh (LZK) [%],%Inh (MAK) [%],%Inh (LTK; 1 µM) [%]
COC(=O)Nc1nc2ccc(Oc3ccc(NC(=O)Nc4cc(C(F)(F)F)ccc4F)cc3)cc2[nH]1.Cl [GW654607],99.3,37,16,0,99.1,28,63,86,0,85,
Cn1cc(-c2ccc3c(c2)CCN3C(=O)Cc2cc(F)cc(F)c2F)c2c(N)ncnc21 [GSK2634140],58,0,0,0,91.8,0,24,0,0,23,
CN(c1ccc(NC(=O)Nc2cccc(Cl)c2)cc1)c1ccnc(N)n1.Cl [GW830707],7,0,0,20,97.8,66,12,0,0,11,
Cc1ccc(C)c(NC(=O)Nc2ccc(C)c(-c3ccc(C(=O)Nc4ccncc4)cc3)c2)c1 [GSK1398473],47,25,2,0,0,0,0,17,0,65,
N#Cc1cnc2cc(-c3cnc(CNCCN4CCOCC4)s3)ccc2c1Nc1ccc(Oc2ccccc2)cc1 [GW664114],99.7,6,0,0,88,0,0,90,76,28,
CN(C)CCNS(=O)(=O)c1ccc(-c2ccnc3[nH]ccc23)cc1 [GSK977620],23,0,0,0,0,47,4,0,0,84,
Nc1cccc(-c2ccc3c(N)n[nH]c3c2)c1 [GSK2193613],9,0,12,12,0,0,0,0,0,18,
CN1CCN(Cc2ccc(NC(=O)Nc3ccc(N(C)c4ccnc(Nc5ccc(CS(C)(=O)=O)cc5)n4)cc3)cc2)CC1.Cl [GW827654],82,27,31,17,99.9,0,46,70,42,34,
COc1cccc(C2=C(Nc3cccc(O)c3)C(=O)NC2=O)c1 [SB-390771],11,9,18,0,0,0,6,24,0,25,
O=C(Nc1n[nH]c2nc(-c3ccccc3)ccc12)C1CC1 [SB-708999],9,0,31,0,30,0,0,21,2,38,
O=C(Nc1n[nH]c2nc(-c3cccc(O)c3)ccc12)C1CC1 [SB-711805],25,0,0,14,15,0,12,5,0,0,
CSc1ccc(NC2=C(c3ccc(Cl)cc3)C(=O)NC2=O)cc1 [SB-317658],0,11,1,54,29,43,27,26,0,37,
CCn1cnc2c(NCc3ccccc3)ncnc21 [SKF-96418],0,0,0,25,5,0,0,0,34,0,
N#CC1(c2cccc(C(=O)Nc3cccc(Oc4ccc5nc(NC(=O)C6CC6)sc5n4)c3)c2)CC1,99.3,6,0,0,95.9,0,0,91.4,0,3,
Cn1cc(-c2ccc3c(c2)CCN3C(=O)Cc2cc(F)cc(C(F)(F)F)c2)c2c(N)ncnc21 [GSK2635225],62,0,0,16,84,0,18,26,3,26,
Cc1ccc(O)cc1Nc1ccnc2ccc(C(C)(C)C)cc12 [GW856805],98.6,0,0,33,16,67,11,69,0,23,

Compound,%Inh (LCK) [%],%Inh (LIMK1) [%],%Inh (LIMK2) [%],%Inh (LKB1) [%],%Inh (LOK) [%],%Inh (LRRK2) [%],%Inh (LTK; [1]) [%],%Inh (LYN) [%],%Inh (LZK) [%],%Inh (MAK) [%],%Inh (LTK; 1 µM) [%]
Cn1cc(-c2cnc(N)c3c(-c4ccc5c(c4)CCN5C(=O)Cc4ccccc4)csc23)cn1 [GSK2593074],93.8,49,55,0,98.9,3,,65,0,0,0
Cc1ccc(-c2ccc3occ(-c4ccc(S(C)=O)cc4)c3c2)nn1 (centres unmarked),0,0,0,0,0,0,0,1,1,0,
CCOc1nccc(-c2c(-c3ccc(F)cc3)ncn2C2CCNCC2)n1 [SB-249175],82,3,11,30,0,0,4,12,3,1,
CCNC(=O)/C=C/c1n[nH]c2cc(Sc3ccccc3C(=O)NC)ccc12,11,25,11,0,27,0,0,16,14,26,
Fc1cc(Cl)ccc1Nc1ccnc2cc(-c3ccc(CN4CCSCC4)o3)ccc12 [GW560106],98.4,0,0,11,73,22,61,74,32,32,
Cc1ccc(NC(=O)c2ccnc(N3CCCCC3)c2)cc1-c1ccc(C(=O)NCC2CC2)cc1 [GW775610],29,0,0,34,79,0,15,0,0,13,
Cc1ccc(Nc2ccnc(Nc3ccc(C)c(F)c3)n2)cc1O.Cl [GW582868],59,0,0,0,5,57,0,22,24,17,
CC(C)c1nc(-c2ccc(F)c(NS(=O)(=O)c3c(F)cccc3F)c2)c(-c2ccnc(Nc3ccc(N4CCOCC4)nc3)n2)s1 [GSK1804250],99.6,100,100,0,99.3,9,6,93.8,58,24,
COc1ccc(C2=C(Nc3cccc(O)c3)C(=O)NC2=O)cc1 [SB-390766],0,0,10,0,0,5,30,52,6,0,
COc1cc(Nc2nccc(N3CCC(NC(=O)Nc4ccc5c(c4)OCO5)C3)n2)cc(OC)c1OC (centres unmarked) [GSK1379766],32,40,13,0,0,0,74,3,24,3,
CCn1c(-c2nonc2N)nc2c(-c3ccccc3)ncc(OCCCN)c21.O=C(O)C(F)(F)F.O=C(O)C(F)(F)F [GSK260205],29,1,0,0,98.7,28,0,0,0,0,
NCCC(NC(=O)c1cc(Br)c(-c2ccnc3[nH]ccc23)s1)c1ccccc1.O=C(O)C(F)(F)F.O=C(O)C(F)(F)F (centres unmarked) [GSK1307810],12,12,30,29,0,14,0,7,30,30,
O=C(O)C(F)(F)F.O=c1[nH]ccc2nc(N[C@@H]3CCNC3)nc(Nc3cc(Cl)cc(Cl)c3)c12 [GSK2188764],0,19,13,43,70,97.3,31,21,7,16,
O=C(Nc1c(F)cccc1F)c1cc(C(=O)c2ccccc2F)c[nH]1 [GSK1326180],8,3,0,0,28,6,0,0,0,0,
Cc1cc(-c2c(-c3ccc(F)cc3)ncn2CCCN2CCOCC2)nc(N)n1 [SB-222517],12,0,0,45,18,0,4,17,0,35,
COC(=O)Nc1nc2cc(Oc3ccc(NC(=O)Nc4cccc(SC)c4)cc3)ccc2[nH]1.Cl [GW697999],68,0,4,17,99.4,18,0,24,23,14,
